Records with an inconclusive call do not appear. Calls of active or inactive are those of the source. Unless noted, calls come from the whole dose curve; as a rule, active = well fitted curve in the direction sought with a large enough effect; inconclusive = small, poorly fitted or top-dose-only effect, or another doubt; inactive = no such curve, though single readings can be large; an effect the other way counts as inactive or inconclusive.
Experiments:
[1] = test system: Zika virus NS2B-NS3 protease (linked construct); experiment: Primary screen NINDS Rhodamine qHTS for Zika virus inhibitors (AID 1347160); note: potency is the fitted concentration of half-maximal effect; nearly all actives have a fitted effect of over 55% in size
Summary of the method: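 Percent inhibition, normalized to uninhibited and enzyme-free controls, is fitted to a 4-parameter Hill equation. Fluorescence change comes from a 15-min cleavage of 1.5 microM bis-peptide Rhodamine110 substrate by 25 nM linked NS2B-NS3 at room temperature.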

[2] = HPAF-II Cancer Cell Toxicity qHTS against the NCATS CANVASS Library (AID 1347346); note: potency is the fitted concentration of half-maximal effect; nearly all actives have a fitted effect of over 55% in size
Summary of the method: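 HPAF-II cells were seeded at 1000 cells/well, allowed to settle for 4 h at 37 degrees C, then exposed to compounds in an 11-point series for 72 h. Viability was read by CellTiter-Glo luminescence.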

[3] = OV-SAHO Cancer Cell Toxicity qHTS against the NCATS CANVASS Library (AID 1347348); note: potency is the fitted concentration of half-maximal effect; nearly all actives have a fitted effect of over 55% in size
Summary of the method: (§1)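 ATP content after 72 h treatment, detected by CellTiter-Glo luminescence (15min room-temperature development), reflects cell viability. Wells contained 1000 cells and received compounds at 11 concentrations.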

[4] = Panc-1005 Cancer Cell Toxicity qHTS against the NCATS CANVASS Library (AID 1347349); note: potency is the fitted concentration of half-maximal effect; nearly all actives have a fitted effect of over 60% in size
Summary of the method: as §1

[5] = U-118MG Cancer Cell Toxicity qHTS against the NCATS CANVASS Library (AID 1347351); note: potency is the fitted concentration of half-maximal effect
Summary of the method: as §1

[6] = A2780 Cisplatin Sensitive Ovarian Cancer Cell Toxicity qHTS against the NCATS CANVASS Library (AID 1347353); note: potency is the fitted concentration of half-maximal effect; nearly all actives have a fitted effect of over 60% in size
Summary of the method: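 A2780 cisplatin-sensitive cells (750 per well) were seeded, left 4 h at 37 °C, then pin-dosed in an 11-point series. After 72 h at 37 °C/5% CO2, viability was measured as ATPLite luminescence.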

[7] = UWB1.289-WTBRCA1 Cancer Cell Toxicity qHTS against the NCATS CANVASS Library (AID 1347354); note: potency is the fitted concentration of half-maximal effect
Summary of the method: (§2)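 Cells were seeded at 1000 per well and allowed to settle 4 hours at 37 degrees C before pin transfer of compounds as an 11-point series. Viability was read by CellTiter-Glo luminescence after 72 hours' exposure.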

[8] = HEK-293 Cancer Cell Toxicity qHTS against the NCATS CANVASS Library (AID 1347355); note: potency is the fitted concentration of half-maximal effect; nearly all actives have a fitted effect of over 65% in size
Summary of the method: as §2

[9] = HPAF-II 24hr Apoptosis Induction qHTS against the NCATS CANVASS Library (AID 1347356)
Summary of the method: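 HPAF-II cells (500/well) in DMEM + 10% FBS were treated with an 11-point compound series for 24 hours at 37 degrees C. Caspase-3/7 activity was then read by Caspase-Glo DEVD luminescence after 15 min.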

[10] = HEK293 18hr Apoptosis Induction qHTS against the NCATS CANVASS Library (AID 1347357)
Summary of the method: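 HEK293 cells (500/well, DMEM + 10% FBS) treated with an 11-point series for 18 h at 37 degrees C. Caspase-3/7 activity read by Caspase-Glo luminescence after 15 min at room temperature.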

[11] = HEK293 24hr Apoptosis Induction qHTS against the NCATS CANVASS Library (AID 1347359)
Summary of the method: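 Caspase-3/7 activation measured as luminescence from the DEVD-based Caspase-Glo reagent, 15 min at room temperature, following 24-hour compound treatment of HEK293 cells.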

[12] = HPAF-II 18hr Apoptosis Induction qHTS against the NCATS CANVASS Library (AID 1347360)
Summary of the method: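 HPAF-II cells at 500/well were exposed for 18 h at 37 C to an 11-point compound series. Caspase-3/7 activity was read by Caspase-Glo luminescence after 15 min at RT.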

[13] = HEK293 12hr Apoptosis Induction qHTS against the NCATS CANVASS Library (AID 1347361)
Summary of the method: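 HEK293 cells (500/well) were exposed to an 11-point qHTS concentration series for 12 hours at 37 degrees C. Caspase-3/7 activity was then read by DEVD-substrate luciferase luminescence after 15 min at room temperature.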

[14] = molecular target: Luciferin 4-monooxygenase (Photinus pyralis) (UniProt P08659); experiment: Firefly luciferase counterscreen qHTS: Assay Interference Panel against the NCATS CANVASS Library (AID 1347363); note: series mostly up to about 57 µM
Summary of the method: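 Luminescence inhibition readout: compounds (11-point qHTS) sat 15 min at room temperature with substrate mix (0.013 mM luciferin and ATP), then firefly luciferase was added and signal read 5 min later.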

[15] = KB-8-5-11 Cancer Cell Toxicity qHTS against the NCATS CANVASS Library (AID 1347364); note: potency is the fitted concentration of half-maximal effect; nearly all actives have a fitted effect of over 75% in size
Summary of the method: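 KB-8-5-11 cells (500/well) in DMEM + 10% FBS were exposed to compounds in an 11-point qHTS series for 72 hr at 37C, 5% CO2. Viability was read by CellTiter-Glo luminescence.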

[16] = KB-3-1 Cancer Cell Toxicity qHTS against the NCATS CANVASS Library (AID 1347366); note: potency is the fitted concentration of half-maximal effect; nearly all actives have a fitted effect of over 75% in size
Summary of the method: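 KB-3-1 cells (500/well) in DMEM with 10% FBS were exposed to compounds for 72 h at 37C. Viability was read by CellTiter-Glo luminescence.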

[17] = qHTS for ATAD5 Agonist screened against the NCATS CANVASS Library (AID 1347367);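 note: luciferase reporter driven by ATAD5 which rises upon DNA damage; potency is the fitted concentration of half-maximal effect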
Summary of the method: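 Luciferase reporter under ATAD5 control, stably integrated in HEK293T cells (2000/well). Compounds (11 points) incubated 16 h at 37C; viability read first by CellTiter-Fluor, then luminescence reporting ATAD5 activation. MMS positive control.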

[18] = G06 Cancer Cell Toxicity qHTS against the NCATS CANVASS Library (AID 1347368); note: potency is the fitted concentration of half-maximal effect; nearly all actives have a fitted effect of over 60% in size
Summary of the method: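 G06 dog glioma cells seeded at 500 cells/well were exposed to compounds (11-point qHTS series) for 72 hr at 37C, 5% CO2; viability read as ATP content by CellTiterGlo luminescence.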

[19] = MCF7 Cancer Cell Toxicity qHTS against the NCATS CANVASS Library (AID 1347369)
Summary of the method: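 MCF7 cells (500/well) were exposed 72 h at 37 °C to compounds in an 11-point series. Viability was read as ATP content by CellTiterGlo luminescence.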

[20] = J3T Cancer Cell Toxicity qHTS against the NCATS CANVASS Library (AID 1347371); note: potency is the fitted concentration of half-maximal effect
Summary of the method: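 J3T dog glioma cells (500 cells/well) were exposed to compounds in an 11-point series for 72 hr at 37C, 5% CO2. Cytotoxicity was read as ATP content by CellTiterGlo luminescence.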

[21] = molecular target: Nuclear receptor subfamily 1 group I member 3 (Homo sapiens) (UniProt Q14994); experiment: qHTS for Constitutive Androstane Receptor (CAR) Antagonist screened against the NCATS CANVASS Library (AID 1347372); note: potency is the fitted concentration of half-maximal effect
Summary of the method: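 HepG2-CYP2B6-hCAR double-stable cells plated, 4hr attach; cpd pin-transferred; CITCO 50 nM final; 24hr 37C/5% CO2; CellTiter-Fluor 1hr (fluorescence), then ONE-Glo luminescence.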

[22] = molecular target: Nuclear receptor subfamily 1 group I member 3 (Homo sapiens) (UniProt Q14994); experiment: qHTS for Constitutive Androstane Receptor (CAR) Agonist screened against the NCATS CANVASS Library (AID 1347373);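 note: every well also contained 1.5 µM PK11195 alongside the test compound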
Summary of the method: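 HepG2 cells stably expressing hCAR and a CYP2B6-2.2kb luciferase reporter were treated for 24hr at 37C with compounds (11-point qHTS) in the presence of 1.5uM PK11195. Reporter activation was read by ONE-Glo luminescence.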

[23] = qHTS for Hypoxia signaling pathway (HIF-1) antagonists against the NCATS CANVASS Library (AID 1347374);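 note: HRE-bla ME-180 cells stimulated with cobalt chloride to stabilize HIF-1alpha; series mostly up to about 38 µM; nearly all actives have a fitted effect of over 60% in size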
Summary of the method: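 HRE-bla ME-180 cells (2,000/well, 0.5% dialyzed FBS) were pre-incubated 5 h, then given an 11-point compound series plus CoCl2 (60 uM solution as added) for 17 h at 37C. CCF4 β-lactamase read (ex 405, em 460/530 nm) after 2 h at RT.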

[24] = qHTS for Hypoxia signaling pathway (HIF-1) agonists against the NCATS CANVASS Library (AID 1347375)
Summary of the method: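 HRE-bla ME-180 cells (beta-lactamase reporter under hypoxia responsive element) in 0.5% dialyzed FBS medium, 5 h at 37C, then compound 17 h, 11-point qHTS series. CCF4-AM FRET substrate 2 h RT; 460/530 nm emission read.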

[25] = 10-beta competent E. coli microbial cell viability qHTS against the NCATS CANVASS Library (AID 1347376); note: series mostly up to about 46 µM
Summary of the method: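 10-beta competent E. coli (0.9 OD culture diluted to 0.2 OD) exposed to compounds in an 11-point qHTS series, incubated overnight at 37C, 5% CO2. Viability read as ATP by BacTiter-Glo luminescence after 20 min at room temperature.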

[26] = DH5-alpha competent E. coli microbial cell viability qHTS against the NCATS CANVASS Library (AID 1347377); conditions: outcome: dose series up to 46.1 µM
Summary of the method: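 DH5-alpha E. coli suspension (0.9 OD culture diluted to 0.2 OD) exposed to compounds in an 11-point series, overnight at 37C, 5% CO2. Viability read as ATP by BacTiter-Glo luminescence after 20 min at room temperature.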

[27] = Inflammasome Signaling qHTS Counterscreen: IL-1-beta AlphaLISA counterscreen against the NCATS CANVASS Library (AID 1347381);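 note: cell-free check with purified IL-1β in medium and no THP-1 cells; series mostly up to about 57 µM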
Summary of the method: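 To flag interference with the AlphaLISA read-out, a known amount of purified IL-1-beta (4 pg) replaced cell supernatant. Detection used anti-IL-1-beta acceptor beads, biotinylated antibody and streptavidin donor beads at room temperature.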

[28] = Secretion counterscreen for inhibitors of the SERCaMP assay screened against the NCATS CANVASS Library (AID 1347390);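 note: light from luciferase secreted into medium read as a measure of general secretion; series mostly up to about 77 µM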
Summary of the method: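 SH-SY5Y cells with constitutively secreted GLuc reporter, 1000 cells/well, treated 20 h at 37C with compounds at 0.001 - 77 uM final; secreted luciferase read as luminescence after coelenterazine; Brefeldin A as positive control.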

[29] = qHTS for activators of dead-cell proteases activity screened against the NCATS CANVASS Library (AID 1347392);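 note: luminescence from protease leaking out of membrane-damaged cells cleaving impermeant substrate; rising signal means more cytotoxicity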
Summary of the method: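 Compounds are pin-transferred onto attached HepG2 cells, giving 11 final concentrations. After 5 h at 37C, AAF-aminoluciferin reagent is added and luminescence is recorded at room temperature.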

[30] = qHTS for inhibitors of ER calcium dysfunction: SERCaMP assay screened against the NCATS CANVASS Library (AID 1347393);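 note: series mostly up to about 77 µM; lower secreted reporter signal means inhibitor of ER calcium depletion; nearly all actives have a fitted effect of over 40% in size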
Summary of the method: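 Thapsigargin-induced ER calcium depletion drives GLuc-SERCaMP secretion from SH-SY5Y cells; compounds given 16 h beforehand were scored by lowered coelenterazine luminescence after 4 h challenge.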

[31] = Vero-766 cells viability qHTS against the NCATS CANVASS Library: Counterscreen for Zika virus inhibition assay (AID 1347394)
Summary of the method: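 Vero 766 cells (1000/well), without Zika virus, were exposed to compounds for 72 h at 37C. Viability was measured by CellTiter Glo luminescence. Media-only wells served as 100% inhibition.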

[32] = Redox Reaction Profiling qHTS: Assay Interference Panel against the NCATS CANVASS Library (AID 1347401)
Summary of the method: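 Cell-free redox surrogate: 5 uM resazurin + 200 uM DTT, 50 mM HEPES pH 7.3/50 mM NaCl; cpds pinned, 11-pt qHTS; Ex525/Em598 read t0 and t=15 min, dark.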

[33] = NCATS anti-infectives library activity on HEK293 viability as a counter-qHTS vs the C. elegans viability qHTS (AID 1745854)
Summary of the method: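 HEK293 cells, 1500 per well, exposed 24 hr at 37C in 5% CO2 to compounds in a 1:5 titration, up to 41.7 uM final. Viability read as CellTiter-Glo luminescence after 10 min at room temperature.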

[34] = NCATS anti-infectives library activity on the primary C. elegans qHTS viability assay (AID 1745855; calls by dose curve)
Summary of the method: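 Viability is taken from GFP fluorescence of PE254-GFP-FLuc C. elegans imaged by laser cytometry over 7 days. Ten L1 worms per well grow at 21 °C on TOP10 E. coli capsules with titrated compound; levamisole marks toxicity.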

Measured: Potency

Nuclear receptor subfamily 1 group I member 3 (Homo sapiens), sequence (Q14994 whole entry, looked up): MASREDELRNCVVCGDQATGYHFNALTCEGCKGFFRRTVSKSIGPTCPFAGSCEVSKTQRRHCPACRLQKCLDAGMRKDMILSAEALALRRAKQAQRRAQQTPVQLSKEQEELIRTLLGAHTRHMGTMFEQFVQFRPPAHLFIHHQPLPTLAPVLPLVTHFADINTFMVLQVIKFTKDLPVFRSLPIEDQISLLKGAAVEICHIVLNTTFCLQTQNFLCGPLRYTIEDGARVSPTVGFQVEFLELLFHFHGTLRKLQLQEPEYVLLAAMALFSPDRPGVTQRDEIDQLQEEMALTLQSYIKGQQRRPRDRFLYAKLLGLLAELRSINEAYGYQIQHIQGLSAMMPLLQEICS
Luciferin 4-monooxygenase (Photinus pyralis), sequence (P08659 whole entry, looked up): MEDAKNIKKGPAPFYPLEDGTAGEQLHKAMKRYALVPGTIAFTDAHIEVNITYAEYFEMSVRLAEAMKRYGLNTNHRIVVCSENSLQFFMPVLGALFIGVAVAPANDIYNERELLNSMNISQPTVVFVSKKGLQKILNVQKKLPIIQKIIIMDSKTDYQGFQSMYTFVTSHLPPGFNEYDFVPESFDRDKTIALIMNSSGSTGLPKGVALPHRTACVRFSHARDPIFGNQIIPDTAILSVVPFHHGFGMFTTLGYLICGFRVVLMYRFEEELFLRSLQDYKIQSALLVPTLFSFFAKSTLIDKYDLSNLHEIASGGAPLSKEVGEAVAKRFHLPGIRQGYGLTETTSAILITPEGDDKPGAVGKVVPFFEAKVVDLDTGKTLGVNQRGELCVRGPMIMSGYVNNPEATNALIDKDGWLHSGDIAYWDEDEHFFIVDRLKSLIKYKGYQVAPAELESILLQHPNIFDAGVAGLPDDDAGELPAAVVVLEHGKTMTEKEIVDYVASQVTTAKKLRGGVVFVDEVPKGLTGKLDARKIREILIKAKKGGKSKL

CCC(=O)CCCCC[C@@H]1NC(=O)[C@H]2CCCCN2C(=O)[C@H]([C@@H](C)CC)NC(=O)[C@H](Cc2cn(OC)c3ccccc23)NC1=O
active: [1] 13900 nM | [2] 841 nM | [3] 3750 nM | [4] 668 nM | [5] 530 nM | [6] 1050 nM | [7] 6660 nM | [8] 935 nM | [15] 13200 nM | [16] 1180 nM | [17] 1860 nM | [18] 743 nM | [20] 5900 nM | [21] 2340 nM | [31] 1860 nM
inactive: all other assays above
